From PubChem BioAssay
Calls of active or inactive are those of the source.

Key:
[1] = optical density shifts of acrAB sulA E. coli – strain DRC41, OD650, 48 h, E. coli filamentation inducer project, primary screen (AID 1152); settings: higher = more signal, called active from +8 up or from −8 down;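 note: E. coli MC1000 strain DRC41 lacking acrAB efflux pump and sulA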
[2] = probe aLefty1 binding on compound microarray – biochemical, small-molecule microarray, 635/667 nm fluorescence, primary screen (AID 1153); settings: higher = more signal;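 note: score merges spot fluorescence with signal-to-noise ratio from the scanned slide images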
[3] = plasmodial surface anion channel blockers, osmotic lysis – cell-based, P. falciparum Indochina, OD700, 1 h, primary screen (AID 1154); settings: P. falciparum Indochina infected RBC osmotic lysis, higher = more signal, called active from +8 up or from −8 down
[4] = plasmodial surface anion channel blockers, osmotic lysis – cell-based, P. falciparum Indochina, OD700, 2 h, primary screen (AID 1155);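 note: lysis reports solute entry through the parasite surface anion channel PSAC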; settings: P. falciparum Indochina infected erythrocytes, higher = more signal, called active from +8 up or from −8 down
[5] = changes in parasitized red cell lysis, either direction – P. falciparum Indochina, OD700, 3 h, PSAC antagonist project, primary screen (AID 1156); settings: P. falciparum-infected erythrocytes, osmotic lysis, higher = more signal, called active from +8 up or from −8 down
[6] = plasmodial surface anion channel blockers, osmotic lysis – cell-based, P. falciparum Indochina, OD700, 18 h, primary screen (AID 1157); settings: P. falciparum Indochina infected erythrocytes, osmotic lysis OD700, 18 h; higher = more signal, called active from +8 up or from −8 down
[7] = S6 kinase pathway phospho-S6 level changes – cell-based, A549, cytoblot, luminescence, serum-stimulated, primary screen (AID 1158); settings: 5 h, higher = more signal;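 note: serum-stimulated A549 lung adenocarcinoma cells; signal is phosphorylated S6 detected by cytoblot immunostaining with HRP secondary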
[8] = biological target: NADPH oxidase 2 (Homo sapiens) (UniProt P04839); assay: compounds shifting NOX2 Amplex Red fluorescence – cell-based, HEK293-NOX2, PMA-stimulated, NOX inhibitor project, primary screen (AID 1159); settings: 45 min, higher = more signal, called active from +8 up or from −8 down; note: test concentration not given here
NADPH oxidase 2 (Homo sapiens), sequence (P04839 whole entry, looked up): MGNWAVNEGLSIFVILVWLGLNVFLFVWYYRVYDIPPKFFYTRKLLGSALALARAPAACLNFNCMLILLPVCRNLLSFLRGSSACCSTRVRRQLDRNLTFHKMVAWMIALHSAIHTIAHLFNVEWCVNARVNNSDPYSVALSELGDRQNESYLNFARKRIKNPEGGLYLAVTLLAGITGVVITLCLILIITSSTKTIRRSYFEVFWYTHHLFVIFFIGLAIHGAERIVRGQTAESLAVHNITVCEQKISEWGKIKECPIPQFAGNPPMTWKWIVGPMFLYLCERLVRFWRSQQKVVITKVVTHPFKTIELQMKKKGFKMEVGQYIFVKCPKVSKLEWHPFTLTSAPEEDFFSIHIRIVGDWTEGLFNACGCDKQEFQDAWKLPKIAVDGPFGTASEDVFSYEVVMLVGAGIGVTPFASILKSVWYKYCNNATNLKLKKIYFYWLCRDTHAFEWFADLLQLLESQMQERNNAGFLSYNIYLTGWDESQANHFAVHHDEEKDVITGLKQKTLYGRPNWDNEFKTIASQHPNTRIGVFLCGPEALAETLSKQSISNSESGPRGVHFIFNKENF

[9] = biological target: NADPH oxidase 4 (Homo sapiens) (UniProt Q9NPH5); assay: compounds shifting NOX4 Amplex Red fluorescence – cell-based, HEK293-NOX4, tetracycline-induced, NOX inhibitor project, primary screen (AID 1160); settings: HEK293-NOX4, Amplex Red H2O2 fluorescence, 45 min; higher = more signal, called active from +8 up or from −8 down
NADPH oxidase 4 (Homo sapiens), sequence (Q9NPH5 whole entry, looked up): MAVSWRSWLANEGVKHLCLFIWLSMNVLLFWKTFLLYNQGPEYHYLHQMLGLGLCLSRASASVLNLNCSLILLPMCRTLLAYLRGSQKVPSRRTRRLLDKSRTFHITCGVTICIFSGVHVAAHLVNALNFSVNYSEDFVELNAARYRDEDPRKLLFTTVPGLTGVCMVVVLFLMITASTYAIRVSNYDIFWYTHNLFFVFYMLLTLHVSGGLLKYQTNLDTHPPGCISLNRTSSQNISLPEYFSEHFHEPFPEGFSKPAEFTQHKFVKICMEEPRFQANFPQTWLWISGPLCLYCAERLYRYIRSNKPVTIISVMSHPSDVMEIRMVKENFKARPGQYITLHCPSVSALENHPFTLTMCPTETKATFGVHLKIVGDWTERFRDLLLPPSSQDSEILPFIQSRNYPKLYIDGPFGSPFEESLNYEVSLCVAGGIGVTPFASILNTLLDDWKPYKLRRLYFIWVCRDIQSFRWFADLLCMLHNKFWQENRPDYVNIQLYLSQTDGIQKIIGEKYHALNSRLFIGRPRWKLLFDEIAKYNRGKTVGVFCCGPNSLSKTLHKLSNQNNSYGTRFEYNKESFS

[10] = biological target: NADPH oxidase 5 (Homo sapiens) (UniProt Q96PH1); assay: compounds shifting NOX5 Amplex Red fluorescence – cell-based, HEK293-NOX5, NOX inhibitor project, primary screen (AID 1161); settings: HEK293-NOX5, ionomycin, 45 min, higher = more signal
NADPH oxidase 5 (Homo sapiens), sequence (Q96PH1 whole entry, looked up): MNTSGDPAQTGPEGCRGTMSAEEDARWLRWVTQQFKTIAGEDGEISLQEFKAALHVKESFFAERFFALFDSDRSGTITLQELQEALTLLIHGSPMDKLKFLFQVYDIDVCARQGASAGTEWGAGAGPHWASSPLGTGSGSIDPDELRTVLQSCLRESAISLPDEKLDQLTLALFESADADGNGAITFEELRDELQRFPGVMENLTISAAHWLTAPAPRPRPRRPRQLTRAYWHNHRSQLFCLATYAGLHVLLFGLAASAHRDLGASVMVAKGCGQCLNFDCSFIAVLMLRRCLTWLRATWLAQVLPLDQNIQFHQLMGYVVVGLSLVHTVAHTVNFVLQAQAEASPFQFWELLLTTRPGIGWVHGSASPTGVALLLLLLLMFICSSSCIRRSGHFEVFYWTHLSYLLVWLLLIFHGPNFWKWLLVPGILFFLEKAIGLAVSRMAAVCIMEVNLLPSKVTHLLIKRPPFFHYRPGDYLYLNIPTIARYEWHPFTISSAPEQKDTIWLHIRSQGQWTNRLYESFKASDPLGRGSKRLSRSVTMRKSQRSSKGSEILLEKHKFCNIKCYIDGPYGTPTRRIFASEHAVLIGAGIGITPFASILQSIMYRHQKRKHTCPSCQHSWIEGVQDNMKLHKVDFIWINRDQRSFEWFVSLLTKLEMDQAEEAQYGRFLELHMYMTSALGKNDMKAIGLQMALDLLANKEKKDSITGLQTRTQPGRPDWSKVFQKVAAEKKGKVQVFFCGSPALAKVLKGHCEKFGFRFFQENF

[11] = compound effects on lung adenocarcinoma cell viability – A549, calcein-AM fluorescence, 48 h, basal, profiling panel (AID 1162); settings: higher = more signal; note: test concentration not given here
[12] = compound effects on differentiated 3T3-L1 adipocyte viability – cell-based, 3T3-L1 adipocytes, calcein-AM fluorescence, 48 h, basal, profiling panel (AID 1163); settings: 3T3-L1 adipocytes viability, higher = more signal; note: test concentration not given here
[13] = compound effects on hepatocellular carcinoma cell viability – HepG2, calcein-AM fluorescence, 48 h, basal, profiling panel (AID 1164); settings: higher = more signal; note: test concentration not given here
[14] = compound effects on multiple myeloma cell viability – MM1S, calcein-AM fluorescence, 48 h, basal, profiling panel (AID 1165); settings: higher = more signal;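 note: viability of MM1S multiple myeloma cells under basal unstimulated conditions; test concentration not given here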
[15] = calcein-AM signal in unstimulated myeloma cells – cell-based, calcein-AM fluorescence, 48 h, PK04 Diversity Set, profiling panel (AID 1166); settings: RPMI8226 myeloma viability, higher = more signal;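 note: cells grown under basal conditions without added stimulus; test concentration not given here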
[16] = JC-1 mitochondrial signal, unstimulated HepG2 cells – cell-based, JC-1 fluorescence, 24 h, 100 nL compound, profiling panel (AID 1167); settings: HepG2 mitochondrial potential, higher = more signal; note: test concentration not given here
[17] = JC-1 mitochondrial signal, unstimulated adipocytes – cell-based, JC-1 fluorescence, 3T3-L1 adipocytes, 24 h, 100 nL compound, profiling panel (AID 1168); settings: JC-1 mitochondrial fluorescence, higher = more signal, called active from +8 up or from −8 down; note: test concentration not given here
[18] = JC-1 mitochondrial signal, unstimulated myeloma cells – cell-based, JC-1 fluorescence, RPMI8226, 24 h, 100 nL compound, profiling panel (AID 1169); settings: JC-1 mitochondrial potential fluorescence, higher = more signal; note: test concentration not given here
[19] = JC-1 mitochondrial signal, unstimulated MM1S myeloma – cell-based, JC-1 fluorescence, 24 h, 100 nL compound, profiling panel (AID 1170); settings: MM1S mitochondrial potential, higher = more signal; note: test concentration not given here
[20] = resazurin metabolic signal in A549 cells – cell-based, resazurin fluorescence, 24 h, PK04 Diversity Set, profiling panel (AID 1171); settings: A549 viability, higher = more signal, called active from +8 up or from −8 down; note: test concentration not given here

| Structure (SMILES) | z-score [1] | composite z-score [2] | z-score [3] | z-score [4] | z-score [5] | z-score [6] | z-score [7] | z-score [8] | z-score [9] | z-score [10] | z-score [11] | z-score [12] | z-score [13] | z-score [14] | z-score [15] | z-score [16] | z-score [17] | z-score [18] | z-score [19] | z-score [20] |
| --- | --- | --- | --- | --- | --- | --- | --- | --- | --- | --- | --- | --- | --- | --- | --- | --- | --- | --- | --- | --- |
| COc1ccc([Si](C)(C)[C@@H]2[C@@H](CCO)O[C@]3(C(=O)N(Cc4cccc(N5CCOC5=O)c4)c4ccccc43)[C@H]2C)cc1 | -0.196 (inactive) | 0.0357 | 31.3 (active) | 29.8 (active) | -0.28 (inactive) | 3.29 (inactive) | 0.715 | -0.327 (inactive) | 2.15 (inactive) | 1.98 | -0.687 | -0.514 | -0.769 | -2.11 | -4.17 | 0.183 | 1.05 (inactive) | -0.978 | -1.78 | -1.76 (inactive) |
| COc1ccc([C@H]2C[C@H]3C(I)=C[C@@H]2C(=O)[C@]32CO2)cc1 | 0.794 (inactive) | -0.28 | 0.524 (inactive) | 0.0528 (inactive) | 0.255 (inactive) | -0.0393 (inactive) | 0.759 | -0.546 (inactive) | -0.298 (inactive) | -0.974 | -0.87 | 0.698 | -0.856 | -3.23 | -2.81 | -0.22 | 0.315 (inactive) | -0.474 | -0.967 | 0.46 (inactive) |
| CCCCC(O)C1C=CC2C(=O)N(C)C(=O)C2N1N1CCCCC1 (stereo not given) | -1.43 (inactive) | 0.384 | 0.537 (inactive) | 0.917 (inactive) | 0.155 (inactive) | 1.47 (inactive) | -0.751 | -0.353 (inactive) | 0.133 (inactive) | -1.03 | -1.19 | -0.579 | -0.267 | -0.73 | -0.173 | -1.59 | -0.686 (inactive) | 0.135 | -0.026 | -0.377 (inactive) |
| C=C[C@H](C)[C@@H](OC(=O)Nc1ccc(SC)cc1)c1ccc(O)c2ccccc12 | -0.751 (inactive) | 0.0942 | 27.7 (active) | 9.84 (active) | 2.51 (inactive) | 1.31 (inactive) | 1.23 | -5.52 (inactive) | -1.45 (inactive) | 0.894 | -0.89 | 0.0148 | -1.87 | -2.68 | -4.27 | -3.23 | -0.475 (inactive) | -0.934 | -1.59 | -0.774 (inactive) |
| CCCNC(=O)[C@@H]1c2ccccc2C(=O)N(Cc2ccccc2OC)[C@H]1c1ccc(CO)cc1 | 0.0817 (inactive) | -0.0011 | 2.32 (inactive) | 0.117 (inactive) | 0.297 (inactive) | 0.0117 (inactive) | -0.439 | 0.802 (inactive) | 0.998 (inactive) | 0.686 | 2.28 | -0.272 | 1.52 | 0.513 | 0.349 | 1.67 | 0.776 (inactive) | 0.182 | -0.565 | -0.0906 (inactive) |
| CCOc1ccc(N2C(=O)CSC2c2cccc([N+](=O)[O-])c2)cc1 (stereo not given) | 0.379 (inactive) | 0.166 | 0.289 (inactive) | 0.285 (inactive) | 0.85 (inactive) | 0.0093 (inactive) | -0.287 | -0.957 (inactive) | -0.214 (inactive) | 0.887 | 1.77 | -0.704 | 1.1 | -0.119 | -0.804 | 1.61 | 0.989 (inactive) | -0.127 | -0.288 | 0.0421 (inactive) |
| COC(=O)[C@@]1(CCC(=O)OC(C)(C)C)N=C(c2ccc(OCCCO)cc2)O[C@H]1c1ccccc1 | -1.12 (inactive) | -0.009 | 26 (active) | 14.9 (active) | 2.32 (inactive) | 1.89 (inactive) | 0.197 | -2.39 (inactive) | -0.204 (inactive) | -2.57 | -1.68 | 0.673 | -0.968 | -2.83 | -2.83 | -2.01 | -0.306 (inactive) | -1.1 | 0.558 | -1.8 (inactive) |
| [N-]=[N+]=Nc1ccccc1C[C@]1(C(=O)NCc2ccccc2)N=C(c2ccc(OCCCO)cc2)O[C@H]1c1ccccc1N=[N+]=[N-] | -0.107 (inactive) | -0.353 | 28.1 (active) | 28.7 (active) | 2.76 (inactive) | 5.76 (inactive) | 0.096 | -1.87 (inactive) | 0.483 (inactive) | -0.32 | -1.33 | 0.0309 | -1.2 | -2.94 | -3.55 | 1.58 | 0.00967 (inactive) | -1.18 | -2.49 | -1.6 (inactive) |
| C[N+](C)(C)CCCC[C@@H]1NC(=O)[C@@H]2C[C@H](C(=O)NCCCCCCNC(=O)CS)[C@H](c3ccc(O)cc3)N2C1=O | -0.432 (inactive) | -0.101 | 2.2 (inactive) | 0.244 (inactive) | -3.26 (inactive) | -0.114 (inactive) | -0.489 | 0.614 (inactive) | 0.449 (inactive) | 0.0101 | -0.617 | -0.0068 | -0.0675 | -0.14 | -0.385 | 0.439 | -0.888 (inactive) | -0.111 | -0.432 | -0.382 (inactive) |
| COC(=O)[C@@]1(Cc2ccc(F)cc2)[C@H]2c3cc(C(=O)N(C)C)n(Cc4cc(C)n(C)n4)c3C[C@H]2CN1C(=O)c1ccccc1 | -1.48 (inactive) | 0.0576 | 0.797 (inactive) | 0.364 (inactive) | 0.0419 (inactive) | 0.495 (inactive) | -0.438 | 0.743 (inactive) | -0.354 (inactive) | -0.329 | -0.492 | -0.202 | -0.395 | -0.9 | -0.528 | 0.635 | -1.01 (inactive) | -0.12 | 0.203 | -0.759 (inactive) |
